Marburg entry inh: inhibitors of Marburg virus binding or cell entry; AID 540276; Marburg virus pseudotyped entry inhibition, cell reporter; Potency, µM (series often up to 37.8 µM), without a hit: at the top dose activity change, negative = inhibition, actives largely listed as inhibitors; 300,000 compounds, 1.8% hits; calls by dose curve; tested in HEK293 cells
VACV Venus inh: vaccinia inhibition (Venus reporter) | Vaccinia virus Venus reporter expression, fluorescence | Potency, µM (highest dose often 36.5 µM), inactives show at the top dose activity change, negative = inhibition, usual class: inhibitors | 330,000 compounds, 0.46% hits; calls by dose curve; tested in A549 cells; note: nearly all actives have a fitted effect of over 30% in size
FMDV inh: blocks foot and mouth disease virus; FMDV antiviral cell-based qHTS; Potency, µM (highest dose often 57.9 µM), without a hit: at the top dose activity change, negative = inhibition, most hits filed as inhibitors; 410,000 compounds, 1.2% hits; calls by dose curve; tested in HEK293T cells; note: read-out not given here; nearly all actives have a fitted effect of over 45% in size
Vaccinia mCherry: inhibitors of vaccinia virus infection (mCherry reporter signal). Vaccinia virus mCherry reporter infection, fluorescence. Potency, µM (highest dose often 36.5 µM), inactives show top-dose activity change, negative = inhibition, usual class: inhibitors. 310,000 compounds, 0.63% hits; calls by dose curve; tested in A549 cells; note: nearly all actives have a fitted effect of over 35% in size
Sm TGR block: blocks Schistosoma mansoni thioredoxin glutathione reductase; Q962Y6; purified TGR, DTNB reduction, TNB absorbance 405 nm; Potency, µM (top dose mostly 114 µM), without a hit: top-dose activity change, negative = inhibition, actives largely listed as inhibitors; 360,000 compounds, 3% hits; AID 485364; active = well fitted inhibition curve with a large enough effect; inconclusive = small, poorly fitted or top-dose-only effect; inactive = no such curve, though single readings can be large or run the other way; note: nearly all actives have a fitted effect of over 60% in size
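First, TGR (20 nM dispensed) and NADPH were mixed with compound. Second, a 15 min room-temperature incubation followed. Third, further NADPH and then DTNB were added to start the reaction. Finally, TNB absorbance was monitored kinetically.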
LASV entry inh: inhibitors of Lassa virus binding or cell entry; Lassa virus pseudotype entry inhibition, cell reporter; Potency, µM (top dose mostly 37.9 µM), without a hit: at the top dose activity change, negative = inhibition, most hits filed as inhibitors; 300,000 compounds, 1.2% hits; calls by dose curve; tested in HEK293 cells; note: nearly all actives have a fitted effect of over 50% in size
The depositor's hits bear a star; [ ] = remark or other dose. Compounds with a hit are over-represented: about 5.4% of the library has one in this group of screens. % is set by controls: 0 for no effect and ±100 for the full control effect; potency is the fitted concentration of half-maximal effect.

How did Cc1cc(Cl)ccc1OCC(=O)NCC1Cc2cc(-c3cnccn3)ccc2O1 (configuration not stated) do in these assays?
VACV Venus inh: -19%; FMDV inh: -14%; Vaccinia mCherry: -30%

Results for O=C(O)c1cc(-c2ccc(-c3ccc(F)cc3)o2)nc2ccccc12 ?
FMDV inh: 29%; Sm TGR block: 13µM*

How did Cc1cc(N2CCCC2)nc2ccc(NC(=S)NCCCN3CCC(C)CC3)cc12 do in these assays?
Marburg entry inh: inconclusive; VACV Venus inh: inconclusive; FMDV inh: -15%; Vaccinia mCherry: 14µM*; Sm TGR block: -33%; LASV entry inh: inconclusive

What do the screens show for `COc1ccccc1NC(=O)c1csc2c1CCC(C)C2` (configuration not stated)?
FMDV inh: 44%; Sm TGR block: 50µM*

What do the screens show for `Cc1c(C(=O)N/N=C/c2ccc(O)c(Br)c2)sc(N)c1C#N`?
Marburg entry inh: inconclusive; VACV Venus inh: -21%; FMDV inh: -5%; Vaccinia mCherry: -13%; Sm TGR block: inconclusive; LASV entry inh: inconclusive

What do the screens show for `CC(C)(C)n1nnnc1C(c1cccnc1)N1CCN(C(=O)c2ccco2)CC1` (configuration not stated)?
Marburg entry inh: 17%; VACV Venus inh: -2%; Vaccinia mCherry: inactive; Sm TGR block: -20%; LASV entry inh: 10%

How did CC1CN(CC(=O)NCCc2ccncc2)Cc2ccccc2O1 (configuration not stated) do in these assays?
VACV Venus inh: 2%; FMDV inh: -3%; Vaccinia mCherry: -10%

How did COC(=O)c1ccc(NC(=S)NC(=O)c2cccnc2)cc1 do in these assays?
Marburg entry inh: 20%[46.1 µM]; VACV Venus inh: 0%; FMDV inh: -13%; Vaccinia mCherry: -3%; Sm TGR block: inconclusive; LASV entry inh: 22%[46.1 µM]

Results for CC12CC(O)C3C(CCC4=CC(=O)CCC43C)C1CCC2=O (configuration not stated) ?
Marburg entry inh: 6%[46.1 µM]; VACV Venus inh: 4%; FMDV inh: -2%; Vaccinia mCherry: -5%; LASV entry inh: 0%[46.1 µM]

What do the screens show for `COC(=O)CC=C[C@@H](C)[C@H](NC(=O)OC)c1ccccc1Br`?
Marburg entry inh: -29%[14.2 µM]

How did NC(Cc1ccc(F)cc1)c1csc(Nc2cnccn2)n1 (configuration not stated) do in these assays?
VACV Venus inh: 11µM*; FMDV inh: -26%; Vaccinia mCherry: 10µM*

How did CCC1(CC)NC(=O)N(CC(=O)OCc2nc3cc(C(=O)OC)ccc3c(=O)[nH]2)C1=O do in these assays?
Marburg entry inh: inconclusive; VACV Venus inh: -2%; FMDV inh: -21%; Vaccinia mCherry: inactive; Sm TGR block: -15%; LASV entry inh: -1%

What do the screens show for `CCOC(=O)C(=Cc1ccc(Br)cc1)C(=O)OCC`?
Marburg entry inh: inconclusive; VACV Venus inh: 14µM*; FMDV inh: 22µM*; Vaccinia mCherry: inconclusive; Sm TGR block: 3.5µM*; LASV entry inh: inconclusive

What do the screens show for `O=C(CN1CCOCC1)Nc1nc(-c2ccc3c(c2)CCN3S(=O)(=O)c2ccccc2)cs1`?
Marburg entry inh: inconclusive; VACV Venus inh: -19%; FMDV inh: 22µM*; Vaccinia mCherry: inconclusive; Sm TGR block: 0%; LASV entry inh: inconclusive

What do the screens show for `COc1cccc(-c2cnc3c(NC=O)cc(-c4ccc(O)c(OC)c4)cn23)c1`?
VACV Venus inh: -23%; FMDV inh: -23%; Vaccinia mCherry: -28%

How did COc1ccc(NC(=O)CSc2c3c(nc4ccccc24)CCC3)c(OC)c1 do in these assays?
Marburg entry inh: 2.2µM*; VACV Venus inh: -7%[7.34 µM]; FMDV inh: inconclusive; Vaccinia mCherry: inconclusive; Sm TGR block: -10%; LASV entry inh: -15%[46.1 µM]

What do the screens show for `COc1cc(CN2CCC(N3CCC(C(=O)N4CCCC4)CC3)CC2)cc2c1OCO2`?
Marburg entry inh: inconclusive; VACV Venus inh: -26%; FMDV inh: -9%; Vaccinia mCherry: -3%; Sm TGR block: -17%; LASV entry inh: -14%[46.1 µM]

What do the screens show for `COc1ccc(Oc2ncc3nc(-c4cccs4)c(=O)n(Cc4cccs4)c3n2)cc1`?
FMDV inh: -9%

How did CC(CCc1ccccc1)NC(=O)COC(=O)c1cc(NS(=O)(=O)c2ccc(Cl)c([N+](=O)[O-])c2)ccc1O (configuration not stated) do in these assays?
Marburg entry inh: 2.5µM*; VACV Venus inh: inconclusive; FMDV inh: -10%; Vaccinia mCherry: -22%; Sm TGR block: -11%; LASV entry inh: -12%

Results for O=C(c1n[nH]c2c1CCCC2)N1CCOc2ccc(C(O)C(c3ccccc3)c3ccccc3)cc2C1 (configuration not stated) ?
VACV Venus inh: -15%; FMDV inh: -24%; Vaccinia mCherry: -16%

What do the screens show for `COc1cccc(N2CCN(CC(=O)NC3=Nc4ccccc4N=C(C)C3c3ccccc3)CC2)c1` (configuration not stated)?
Marburg entry inh: inconclusive; VACV Venus inh: -7%; FMDV inh: -25%; Vaccinia mCherry: inconclusive; Sm TGR block: -19%; LASV entry inh: inconclusive

Results for CCN1CC2([N+](=O)[O-])C=CC(=O)C([N+](=O)[O-])(C1)C2CC(=O)c1ccccc1 (configuration not stated) ?
Marburg entry inh: 5%; VACV Venus inh: -2%; FMDV inh: -21%; Vaccinia mCherry: inactive; Sm TGR block: 13µM*; LASV entry inh: 11%

How did CN(C)S(=O)(=O)c1cc(NC(=O)CN2CCN(c3ccc(O)cc3)CC2)ccc1Cl do in these assays?
Marburg entry inh: inconclusive; VACV Venus inh: -3%; FMDV inh: -8%; Vaccinia mCherry: -13%; Sm TGR block: 79µM*; LASV entry inh: inconclusive

What do the screens show for `COc1cc(CNC(C)(C)CO)cc(Br)c1OCc1ccc(Cl)cc1Cl`?
Marburg entry inh: 13µM*; VACV Venus inh: inconclusive; FMDV inh: inconclusive; Vaccinia mCherry: inconclusive; Sm TGR block: -3%; LASV entry inh: inconclusive

Results for CCSc1nnc(-c2cccnc2)n1Cc1ccco1 ?
Marburg entry inh: -20%; FMDV inh: 8%; Sm TGR block: 35µM*; LASV entry inh: 2%

Results for CCCCn1c(C2CC(=O)N(c3ccc(OCC)cc3)C2)nc2ccccc21 (configuration not stated) ?
Marburg entry inh: 23%[46.1 µM]; VACV Venus inh: -5%; FMDV inh: -14%; Vaccinia mCherry: 5%; Sm TGR block: 0%; LASV entry inh: 0%[46.1 µM]

Results for Cc1c(C(=O)NCCN2CCC(c3ccccc3)CC2)cnn1-c1nccc(-c2cccs2)n1 ?
VACV Venus inh: -27%; FMDV inh: -10%; Vaccinia mCherry: inconclusive

Results for O=C(NC(=S)Nc1ccc(-c2ccc(CO)o2)cc1)c1cccs1 ?
Marburg entry inh: -2%[46.1 µM]; VACV Venus inh: -11%; FMDV inh: 25%; Vaccinia mCherry: inactive; Sm TGR block: 8.9µM*; LASV entry inh: 1%

What do the screens show for `CCOC(=O)C1=C(C)N(c2ccccc2)C(=O)/C1=C\c1ccco1`?
Marburg entry inh: -10%; VACV Venus inh: -16%; FMDV inh: -21%; Vaccinia mCherry: inactive; Sm TGR block: 45µM*; LASV entry inh: 16%
